In PubChem BioAssay (NCI):
The panel holds about 83,000 compounds, 20% with a hit somewhere; the sample as a whole holds those more often.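 Negative percent growth values reflect cell death: -40 means 40% of the cells present at the start died, and -100 means all died.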 A number with no mark means an inactive call. The source made the active and inactive calls.

Each molecule was assayed on MCF7 breast (assay: NCI-60 one-dose screen, 48 h (100 = growth as untreated, 0 = no growth, -100 = all killed)). Conditions: 10 µM.
Experimental: Growth inhibition of the MCF7 human tumor cell line is measured as a screen for anti-cancer activity. Cells are grown in 96 well plates and exposed to the test compound for 48 hours. Compounds are tested at a single concentration, which is 10^-5 M for most compounds. The reported endpoint is percent growth (GI% or GIPRCNT), where numbers from 0 - 100% represent growth inhibition, and numbers from -100% - 0 represent cell death. For example, a value of 40 represents 60% growth inhibition. A value of 0 means no net growth occurred over the course of the experiment. A value of -40 indicates 40% of cells at the beginning of the experiment died by the end of the experiment. A value of -100 means all cells are dead at the end of the experiment.
NCI-60 Human Tumor Cell Lines Screen was performed using the standard one-dose NCI protocol, which is described in more detail at https://dtp.cancer.gov/discovery_development/nci-60/default.htm.
Compounds with GIPRCNT values below 10 were considered active. Activity score was based on GIPRCNT using the following formula: […]
Score is 0 for GIPRCNT values of 100 or above, 50 for GIPRCNT values of 0, and 100 for GIPRCNT values of -100.

| Compound | growth |
| --- | --- |
| Cc1[nH]c2ccccc2c(=O)c1CC=C(Cl)Cl | -88.7% (active) |
| CN1C(=O)N(C)C2Nn3c(s/c(=C4\C(=O)N(CCc5ccccc5)c5ccccc54)c3=O)=NC21 (stereo not given) | 43.2% |
| COc1ccc(C2Nc3ncnc(N)c3N=C3c4ccccc4C(=O)C32)cc1 (stereo not given) | 95.5% |
| Cn1c(/C=C(\C#N)c2ccccc2)nc2c(N3CCOCC3)nc(Cl)nc21 | -57.7% (active) |
| COc1ccc(Cn2c(Br)c3c(c2-c2cc(OC)c(OC)c(OC)c2)CCc2sc(NC(=O)c4ccc(OC)cc4)nc2-3)cc1 | 91.5% |
| COC(=O)/C(CCC=C(C)C)=C1\[C@@H](OC(C)=O)C[C@@]2(C)[C@H]1C[C@@H](O)[C@H]1[C@@]3(C)CC[C@H](NCCCNCCCCNCCCN)[C@@H](C)[C@@H]3CC[C@@]12C | 95.6% |
| O=C(CCc1nnc2sc(COc3ccccc3)nn12)c1nc2ncccc2[nH]1 | 94.5% |
| CN=c1ccc2nc3ccc(N)cc3sc-2c1 | -12.7% (active) |
| CCOc1cccc(/C=N\Nc2nc(=O)cc(C(=O)OC)s2)c1O | 8.66% (active) |
| COc1cccc(/C=C/C(=O)c2c(C)nc3ccccc3c2/C=C/c2ccccc2)c1OC | 13.9% |
| CCC(C)(C)C(=O)O[C@H]1C[C@@H](C)C=C2C=C[C@H](C)[C@H](CC[C@@H]3CC=CC(=O)O3)[C@H]21 | 36.8% |
| O=C(/C=C/c1ccccc1)c1ccc(Nc2nc(NCCO)nc(Nc3ccc(Cl)cc3)n2)cc1 | 9.88% (active) |
| O=c1oc2ccc(Br)cc2c(=O)n1-c1ccc(F)cc1F | 2.33% (active) |
| O=c1oc2ccc(F)cc2c(=O)n1-c1ccc(I)cc1F | 1.73% (active) |
| COc1ccc(-c2cn3c(C(=O)Nc4ccccc4Cl)c(-c4ccccc4)c4c3n2CCCC4)cc1 | 71.3% |
| O=C(CCc1nnc2sc(-c3ccc(Cl)cc3Cl)nn12)c1nc2ncccc2[nH]1 | 6.03% (active) |
| CC(=O)c1ccc2oc(=O)n(Cc3ccc(C#N)cc3)c(=O)c2c1 | 98.9% |
| COc1ccc(C(O)(CCC(C)C)C(CN2CCOCC2)c2ccc(Cl)cc2)cc1 (stereo not given) | 55.6% |
| O=C(Nc1ccc(I)cc1F)c1cc(Cl)ccc1O | 1.52% (active) |
| CC1CCCCN1CCCNC(=O)c1ccc2c(c1)sc1nc(-c3ccc(F)cc3)cn12 (stereo not given) | 99.5% |

| Compound | growth |
| --- | --- |
| CCOC(=O)c1cc2c(n1Cc1ccccc1)-c1oncc1CCC2 | 45.8% |
| COc1ccc(C2=NN(/C=C3\SC(=O)NC3=Nc3ccc(F)cc3)C(c3ccc(F)cc3)C2)cc1 (stereo not given) | 94.5% |
| COc1cc(/C=C2\CN(C)C/C(=C\c3cc(CN4CCCCC4)c(O)c(OC)c3)C2=O)cc(CN2CCCCC2)c1O | 11.7% |
| COc1cc(C(=O)Nc2ccc(-c3nc4ccccc4[nH]3)cc2)cc(OC)c1OC | 11.6% |
| C=CCN1C(=O)/C(=c2\sc3n(c2=O)NC2C(N=3)N(CC)C(=O)N2CC)c2ccccc21 (stereo not given) | 34.3% |
| CCOC(=O)c1sc(-c2ccc(OS(=O)(=O)c3cccs3)c(C=O)c2)nc1C | -21.7% (active) |
| COc1ccc2oc(=O)cc(Cn3cc(Cn4cnc5c4c(=O)n(C)c(=O)n5C)nn3)c2c1 | 92.1% |
| CC(=O)Nc1nc2c(s1)CCc1c-2cn(S(=O)(=O)c2ccccc2)c1-c1ccccc1 | 54.2% |
| CCN(CC)CCNC(=O)C(Cl)=C1C(Cl)=C(Cl)C(Cl)=C1Cl | 28.7% |
| NNC(=O)CNC(=O)Nc1n[nH]c(=S)s1 | 93.8% |
| O=c1c2cc(F)ccc2sc2c(Nc3ccncc3)nc3ccccc3c12 | -77.9% (active) |
| Oc1ccc(-c2nc(-c3ccc4oc5ccc(-c6[nH]c(-c7ccc(O)cc7)nc6-c6ccccc6)cc5c4c3)c(-c3ccccc3)[nH]2)cc1 | 50.7% |
| CCOc1c(Br)cc(C2C(C(=O)OC)=CN(C)C=C2C(=O)OC)cc1OC | 35.9% |
| NC(=O)CSc1nc(-c2ccc(F)cc2)cc(-c2ccco2)n1 | 83.2% |
| O=c1oc2ccc(Cl)cc2c(=O)n1-c1ccc(F)cc1F | 5.09% (active) |
| CC(C)CCOc1ccc(-c2n[nH]c(C(F)(F)F)c2-c2cncc(C#N)c2)c(O)c1 | 2.95% (active) |
| CCOC(=O)C1=CN(C)C=C(C(=O)OCC)C1c1cc(Br)c(OCC)c(OC)c1 | 14.7% |
| CCCN1CCN(c2ccc3nc(-c4ccc5nc(-c6cc(OC)ccc6OC)[nH]c5c4)[nH]c3c2)CC1 | -63.3% (active) |
| COc1cc(C#N)cc2[nH]c(=O)oc12 | 101% |
| O=c1oc2ccc(F)cc2c(=O)n1-c1ccc(Cl)cc1F | 2.65% (active) |
